About 83,000 compounds went through this panel and 20% of them were active in at least one assay; those are over-represented in the sample as a whole.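 Results are percent growth after 48 hours of single-concentration exposure. 100 means growth as in untreated cells, lower positive values show inhibition; negative values down to -100 show cell death.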 Values without a mark were called inactive. Active and inactive are the calls of the source. How the source made its calls: active means growth percent below 10; inactive means the rest.
Columns and labels:
Assay in all cases: NCI-60 one-dose screen, 48 h (100 = growth as untreated, 0 = no growth, -100 = all killed)
Conditions in all cases: 10 µM unless noted
[1] = tested on: HCT-15 colon
[2] = tested on: HT29 colon
[3] = tested on: SNB-75 CNS
[4] = tested on: SNB-19 CNS
[5] = tested on: U251 CNS
[6] = tested on: PC-3 prostate
[7] = tested on: UACC-62 melanoma
[8] = tested on: LOX IMVI melanoma
[9] = tested on: SK-MEL-28 melanoma

Structure (SMILES)	growth [1]	growth [2]	growth [3]	growth [4]	growth [5]	growth [6]	growth [7]	growth [8]	growth [9]
COc1ccc(OC)c(/C=C2\COc3ccc(O)cc3C2=O)c1	78.5%	45.9%	116%	84.5%	84.6%	95.2%	84.3%	51.3%	94.9%
CCN(CC)CCOc1ccc(/C(=C(\C)c2ccc(OC)c(F)c2)c2ccc(Cl)cc2)cc1	7.79% (active)	14.9%	94.7%	91.8%	66.8%	64.8%	60.1%	1.85% (active)	68%
O=C1/C(=C/c2ccc([N+](=O)[O-])cc2)COc2ccc(O)c(O)c21	-45.9% (active)	4.87% (active)	18.8%	15%	-34.7% (active)	-6.72% (active)	-19.2% (active)	-75.5% (active)	54.6%
C=C1C(=O)O[C@H]2[C@H]1CC/C(COC(=O)/C=C\C(=O)NCc1ccc(Cn3c(=O)sn(CCCC)c3=O)cc1)=C\CC[C@@]1(C)O[C@@H]21	-29.8% (active)	-22.2% (active)	-63.6% (active)	20.5%	-64.3% (active)	-59.7% (active)	-97.4% (active)	-83.5% (active)	-92.1% (active)
COc1ccc(-c2nc3ncccn3c2/C=C/C(=O)c2cc(OC)c(OC)c(OC)c2)cc1	9.73% (active)	6.11% (active)	9.26% (active)	10.9%	-16.8% (active)	19%	-17% (active)	0.0444% (active)	-47.4% (active)
CCCCN(Cc1ccc(C(=O)NO)cc1)C(=O)Nc1ccc(OCCCCCCCCCn2cc(CCCCC(=O)N[C@H](C(=O)N3C[C@H](O)C[C@H]3C(=O)NCc3ccc(-c4scnc4C)cc3)C(C)(C)C)nn2)cc1	88.7%	19.8%	34.6%	29.5%	34.8%	27.8%	35.9%	23.2%	62.8%
COc1ccc(-n2sc(=O)n(Cc3ccc(COC(=O)C(C)c4ccc(CC(C)C)cc4)cc3)c2=O)cc1 (stereo unspecified)	36.3%	22%	46.7%	80.5%	75.3%	61.7%	55.2%	-75.9% (active)	52.8%
CC(C)n1nc(C#Cc2cccc3cc(-c4cccc(C(F)(F)F)c4)ncc23)c2c(N)ncnc21	64.3%	29.7%	-4.27% (active)	99.6%	63.6%	59.6%	66.6%	58.1%	83.3%
CCN(CC)CCOc1ccc(/C(=C(\C)c2ccc(F)c(OC)c2)c2ccc(Cl)cc2)cc1	2.58% (active)	9.08% (active)	31.9%	8.37% (active)	3.13% (active)	14.8%	-44.8% (active)	-94.1% (active)	-64.6% (active)
CCN(CC)S(=O)(=O)c1ccc(O)c(NC(=O)c2[nH]c(C)c(C(C)=O)c2CCc2ccc(Cl)cc2)c1	42.9%	101%	52.1%	47.1%	31.1%	32.8%	20.2%	39.5%	70.9%
COc1cc(CNC(=O)/C=C/C=C/c2ccc3c(c2)OCO3)ccc1OCc1cn(-c2ccc(Cl)c(Cl)c2)nn1	-49.9% (active)	5.61% (active)	-36.8% (active)	20.5%	-57.5% (active)	-11% (active)	-46.7% (active)	11.6%	6.52% (active)
CC(C)c1ccc(NC(=O)Cc2ccc(Nc3ncnc4cc(-c5cnn(CCN(C)C)c5)ccc34)cc2)cc1	-53.1% [30 µM] (active)	-45.4% [30 µM] (active)	-82.6% [30 µM] (active)	-86.1% [30 µM] (active)	-65.7% [30 µM] (active)	-78.1% [30 µM] (active)	-89.1% [30 µM] (active)	-65.1% [30 µM] (active)	-82.2% [30 µM] (active)
Cn1cc(-c2ccc3nc(-c4ccc(CC(=O)Nc5cc(C(C)(C)C)no5)cc4)cnc3c2)cn1	11.5% [30 µM]	58.4% [30 µM]	26.5% [30 µM]	53.6% [30 µM]	37.3% [30 µM]	40.2% [30 µM]	9.8% [30 µM] (active)	20.1% [30 µM]	37.5% [30 µM]
O=C1c2cccc3c(-c4ccc(-c5nc6c7ccccc7c7ccccc7c6[nH]5)cc4)ccc(c23)C(=O)N1CCN1CCNCC1	40.9%	5.47% (active)	103%	103%	62.1%	66.6%	106%	-55.8% (active)	119%

— PubChem BioAssay (NCI)
